The record followed here is PubChem BioAssay (NCATS).

Structures are written as SMILES. Records with an inconclusive call do not appear. A number with no mark means an inactive call. The source made the active and inactive calls. The call rests on the fitted dose curve; in most records, active means well fitted curve in the direction sought with a large enough effect; inconclusive means small, poorly fitted or top-dose-only effect, or another doubt; inactive means no such curve, though single readings can be large; an effect the other way counts as inactive or inconclusive.

Experiment [1] deals with Rap guanine nucleotide exchange factor 3 (Homo sapiens) (UniProt O95398). As to the kind of experiment: Confirmatory qHTS for antagonist of cAMP-regulated guanine nucleotide exchange factor 3 (EPAC1) (AID 1645880). Further: nearly all actives have a fitted effect of over 55% in size. Further: potency means the concentration at half of the fitted maximal effect.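 On activity, negative = inhibition: plate controls were DMSO only for no effect and full effect of the ATA control for full effect.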 As to conditions: EPAC1 Rap1B-BODIPY-GDP exchange, fluorescence; activity, negative = inhibition: at 115 µM (top of the series). A digest of the protocol:
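Released BODIPY-GDP fluoresces less than Rap1-bound BODIPY-GDP; the signal is followed at 480/540 nm at 5-min intervals over 30 min, after 5 min at room temperature. Reactions contain 100 nM EPAC1, 250 nM RAP1B-BODIPY-GDP and 50 uM GDP; results are normalized to ATA and DMSO.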

The target is the same in experiment [2]. In words: Confirmatory qHTS for agonist of cAMP-regulated guanine nucleotide exchange factor 3 (EPAC1) (AID 1645881;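 further: EPAC1 catalysed release of BODIPY-GDP from Rap1B seen as fluorescence loss; 100% = effect of cAMP agonist control; nearly all actives have a fitted effect of over 75% in size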). (Quantitative high-throughput screening tests each substance at several concentrations.)
The target in experiment [3] is Rap guanine nucleotide exchange factor 4 (Homo sapiens) (UniProt Q8WZA2). As to the kind of experiment: Confirmatory qHTS for agonist of cAMP-regulated guanine nucleotide exchange factor 4 (EPAC2) (AID 1645884).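 Further: nucleotide exchange releases bodipy-GDP from Rap1 and this lowers its fluorescence; on the % scale 0 is the no-effect control and ±100 the full control effect; nearly all actives have a fitted effect of over 65% in size.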
Rap guanine nucleotide exchange factor 4 (Homo sapiens), sequence (Q8WZA2 whole entry, looked up): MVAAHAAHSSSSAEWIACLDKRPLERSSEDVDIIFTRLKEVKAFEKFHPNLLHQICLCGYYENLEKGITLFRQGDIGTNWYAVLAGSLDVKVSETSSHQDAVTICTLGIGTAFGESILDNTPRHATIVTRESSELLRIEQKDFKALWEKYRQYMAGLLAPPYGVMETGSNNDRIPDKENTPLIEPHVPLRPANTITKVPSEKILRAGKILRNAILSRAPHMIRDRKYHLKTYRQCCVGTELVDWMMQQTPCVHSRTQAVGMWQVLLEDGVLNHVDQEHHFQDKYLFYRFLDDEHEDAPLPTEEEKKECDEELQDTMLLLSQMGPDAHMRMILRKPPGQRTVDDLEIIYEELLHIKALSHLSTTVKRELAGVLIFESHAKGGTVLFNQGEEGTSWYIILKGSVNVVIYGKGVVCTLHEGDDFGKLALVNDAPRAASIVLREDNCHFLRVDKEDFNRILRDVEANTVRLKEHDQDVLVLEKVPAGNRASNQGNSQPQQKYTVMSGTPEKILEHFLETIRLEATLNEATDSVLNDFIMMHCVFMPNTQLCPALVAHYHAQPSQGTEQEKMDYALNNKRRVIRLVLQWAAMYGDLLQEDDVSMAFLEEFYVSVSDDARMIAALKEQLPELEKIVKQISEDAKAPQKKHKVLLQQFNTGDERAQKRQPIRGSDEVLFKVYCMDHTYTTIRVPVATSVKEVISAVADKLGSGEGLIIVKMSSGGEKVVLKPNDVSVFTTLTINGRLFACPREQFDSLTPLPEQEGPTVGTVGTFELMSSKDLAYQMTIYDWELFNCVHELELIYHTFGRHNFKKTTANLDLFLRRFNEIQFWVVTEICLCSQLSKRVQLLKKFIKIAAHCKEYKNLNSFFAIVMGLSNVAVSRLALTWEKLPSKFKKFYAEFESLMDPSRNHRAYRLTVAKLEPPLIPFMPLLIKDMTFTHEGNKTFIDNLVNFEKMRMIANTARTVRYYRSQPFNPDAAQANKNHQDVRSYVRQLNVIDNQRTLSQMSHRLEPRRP
Experiment [4] shares this target. In words: Confirmatory qHTS for antagonist of cAMP-regulated guanine nucleotide exchange factor 4 (EPAC2) (AID 1645885). Further: nearly all actives have a fitted effect of over 25% in size. Further: potency means the concentration at half of the fitted maximal effect. On activity change, negative = inhibition: on the % scale 0 is the no-effect control and ±100 the full control effect.
In experiment [5] the target is Rap guanine nucleotide exchange factor 3 (Homo sapiens) (UniProt O95398). In words: Counterscreen qHTS for antagonist of cAMP-regulated guanine nucleotide exchange factor 3 (EPAC1) (AID 1645888). Further: % of control where 0% means no effect. A digest of the protocol:
(§1)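 Rap1B-BODIPY-GDP 250 nM + GDP 50 uM; cpds 7-pt, final 9.74 nM–152 uM (activator mode) or from 7.32 nM upwards (inhibitor mode); RT; FI 480/540 nm at 5 and 30 min, then ± cAMP, reread.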

Experiment [6] shares this target. As to the kind of experiment: Counterscreen qHTS for agonist of cAMP-regulated guanine nucleotide exchange factor 3 (EPAC1) (AID 1645889). Further: nearly all actives have a fitted effect of over 40% in size. Further: potency means the concentration at half of the fitted maximal effect. On activation: % of control where 0% means no effect. A digest of the protocol:
as §1
A general note: A counterscreen serves to expose hits that act by an unwanted route or on another target.

Rap guanine nucleotide exchange factor 3 (Homo sapiens), sequence (O95398 whole entry, looked up): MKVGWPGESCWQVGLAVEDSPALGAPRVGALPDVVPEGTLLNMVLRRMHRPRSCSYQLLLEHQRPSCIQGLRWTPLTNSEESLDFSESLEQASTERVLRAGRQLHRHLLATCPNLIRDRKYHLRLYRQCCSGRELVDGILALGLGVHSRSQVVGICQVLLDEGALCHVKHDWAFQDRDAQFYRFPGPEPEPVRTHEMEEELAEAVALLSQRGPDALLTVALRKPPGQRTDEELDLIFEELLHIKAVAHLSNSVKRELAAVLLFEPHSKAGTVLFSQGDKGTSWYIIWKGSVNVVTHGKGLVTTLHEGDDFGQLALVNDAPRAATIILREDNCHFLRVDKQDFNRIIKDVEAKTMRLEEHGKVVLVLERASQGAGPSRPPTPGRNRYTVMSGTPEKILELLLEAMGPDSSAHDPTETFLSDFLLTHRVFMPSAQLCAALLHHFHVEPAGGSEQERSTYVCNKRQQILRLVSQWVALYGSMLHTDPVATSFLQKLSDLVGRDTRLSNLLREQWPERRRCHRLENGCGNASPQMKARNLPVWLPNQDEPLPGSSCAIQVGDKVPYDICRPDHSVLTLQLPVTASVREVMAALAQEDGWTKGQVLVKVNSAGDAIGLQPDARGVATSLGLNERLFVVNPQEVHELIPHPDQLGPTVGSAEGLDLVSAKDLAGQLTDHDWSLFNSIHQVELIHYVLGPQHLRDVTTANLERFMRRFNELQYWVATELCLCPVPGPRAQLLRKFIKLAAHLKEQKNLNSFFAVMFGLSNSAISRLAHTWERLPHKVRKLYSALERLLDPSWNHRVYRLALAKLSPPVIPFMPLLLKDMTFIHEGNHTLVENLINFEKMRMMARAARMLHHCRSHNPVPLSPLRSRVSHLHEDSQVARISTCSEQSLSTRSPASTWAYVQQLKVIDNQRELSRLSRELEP

Turning to `Cc1c(C(=O)N2CCC2)oc2ccc(Br)cc12`, the Potency result in experiment [1], in experiment [2], in experiment [3], in experiment [5] and in experiment [6] was “inactive” throughout. Moreover, the Potency in experiment [4] is 33.8 µM (active).
As for `COc1cc2c(cc1OC)CN(C(C)C(=O)N1CCc3ccccc31)CC2` (stereo not given), the Potency entry in experiment [1], in experiment [2], in experiment [3], in experiment [4], in experiment [5] and in experiment [6] was “inactive” each time.
`CSc1ccccc1NC(=O)CN(c1ccccc1)S(=O)(=O)N(C)C`: the Potency result in experiment [1], in experiment [2], in experiment [3], in experiment [4], in experiment [5] and in experiment [6] was “inactive” throughout.
For `COc1ccc(C2CC(c3ccccc3OC(C)=O)=NN2C(C)=O)cc1` (stereo not given), the Potency result in experiment [1], in experiment [2], in experiment [3], in experiment [4], in experiment [5] and in experiment [6] was “inactive” in each case.
As for `CC(=O)Nc1sc(/C(C#N)=C\c2cccc(Cl)c2)nc1-c1ccc(C)cc1`, the Potency entry in experiment [1], in experiment [2] and in experiment [4] was “inactive” in each case. Further, the activation in experiment [3] is -17.2% [at 17.1 µM, percent relative to cAMP agonist control]; in experiment [6], 23.7% [at 30.8 µM]. For the same compound, in experiment [5], the activity change, negative = inhibition was 148% [at 30.8 µM].
For `O=C(Nc1nc2ccc(Cl)cc2s1)C1CCCO1` (stereo not given), the Potency result in experiment [1], in experiment [2] and in experiment [4] was “inactive” in each case. Besides, the activation is 6.17% [at 17.1 µM, percent relative to cAMP agonist control] in experiment [3] and 15.7% [at 30.8 µM] in experiment [6]. Moreover, the activity change, negative = inhibition in experiment [5] was 0.458% [at 30.8 µM].
With `Cc1ccc(OCC(=O)OC(C)CN(C)Cc2ccccc2)cc1` (stereo not given), the Potency entry in experiment [1], in experiment [2] and in experiment [4] was “inactive” in each case. Besides, the activation was 4.43% [at 17.1 µM, percent relative to cAMP agonist control] in experiment [3] and 10.6% [at 30.8 µM] in experiment [6]. Besides, the activity change, negative = inhibition in experiment [5] was 8.78% [at 30.8 µM].
For the compound `COC(=O)[C@@H](NC(=O)Nc1ccc2c(c1)OCCO2)C(C)C`, the Potency result in experiment [1], in experiment [2], in experiment [3], in experiment [4], in experiment [5] and in experiment [6] was “inactive” throughout.
Regarding `Cc1ccc(S(=O)(=O)Nc2cc(C(=O)NCCN3CCCC3)ccc2N2CCCCC2)cc1`, the Potency result in experiment [1], in experiment [2], in experiment [3], in experiment [4], in experiment [5] and in experiment [6] was “inactive” throughout.
Consider `Cc1cc2oc(=O)cc(CN3CCCC3)c2cc1Cl`, for which the Potency entry in experiment [1], in experiment [2] and in experiment [4] was “inactive” each time. Moreover, the activation was -3.71% [at 17.1 µM, percent relative to cAMP agonist control] in experiment [3] and 28.8% [at 30.8 µM] in experiment [6]. Also, the activity change, negative = inhibition in experiment [5] is 3.14% [at 30.8 µM].
Regarding `CCOC(=O)C1=C(CC)OC(N)=C(C#N)C1c1ccc(OC)c(OC)c1OC` (stereo not given), the Potency result in experiment [1], in experiment [2] and in experiment [4] was “inactive” each time. In addition, the activation was -0.762% [at 17.1 µM, percent relative to cAMP agonist control] in experiment [3] and 8.26% [at 30.8 µM] in experiment [6]. Moreover, the activity change, negative = inhibition in experiment [5] is -16.4% [at 30.8 µM].
As for `CCCCn1nnc(NC(=O)c2ccco2)n1`, the Potency result in experiment [1], in experiment [2] and in experiment [4] was “inactive” throughout. Moreover, the activation was 6.58% [at 17.1 µM, percent relative to cAMP agonist control] in experiment [3] and 0.136% [at 30.8 µM] in experiment [6]. Moreover, the activity change, negative = inhibition in experiment [5] was 4.22% [at 30.8 µM].
`COc1ccc(OC)c(NS(=O)(=O)c2cc3c4c(c2)CCN4C(=O)CC3)c1`: the Potency result in experiment [1], in experiment [2], in experiment [3], in experiment [4], in experiment [5] and in experiment [6] was “inactive” each time.
Turning to `O=C1CCc2cc(NS(=O)(=O)c3ccc([N+](=O)[O-])cc3)cc3c2N1CC3`, the Potency entry in experiment [1], in experiment [2], in experiment [3], in experiment [4], in experiment [5] and in experiment [6] was “inactive” throughout.
Consider `CCN1CCN(c2ccc(S(=O)(=O)N3CCCCC3)cc2NC(=O)C(C)Oc2ccc(F)cc2)CC1` (stereo not given), for which the Potency entry in experiment [1], in experiment [2], in experiment [3], in experiment [4], in experiment [5] and in experiment [6] was “inactive” in each case.
As for `COCCCn1c(=N)c(C(=O)NCc2cccnc2)cc2c(=O)n3cccc(C)c3nc21`, the Potency result in experiment [1], in experiment [2], in experiment [3], in experiment [5] and in experiment [6] was “inactive” throughout. Besides, the outcome in experiment [4] was “inactive [at 12.7 µM]”.
With `CCC(COC)Oc1cc(NCc2ccccc2)c2ncn(C(C)C)c2c1` (stereo not given), the Potency result in experiment [1], in experiment [2], in experiment [3], in experiment [4] and in experiment [5] was “inactive” throughout. In experiment [6], the Potency was 7.94 µM (active).
For the compound `CSc1ccc(CC2C(=O)Nc3ccccc32)cc1` (stereo not given), the Potency entry in experiment [1], in experiment [2], in experiment [3], in experiment [4], in experiment [5] and in experiment [6] was “inactive” in each case.
As to `COc1cccc(-n2ccn(CC(=O)NCc3ccc(C)cc3)c(=O)c2=O)c1`, the Potency entry in experiment [1], in experiment [2], in experiment [3], in experiment [4], in experiment [5] and in experiment [6] was “inactive” in each case.
For `Cc1[nH][nH]c(=O)c1C(c1c(C)[nH][nH]c1=O)c1cn(Cc2cccc3ccccc23)c2ccccc12`, the figures for the Potency in experiment [1] and in experiment [6] were 75.7 µM (active) and 12.6 µM (active), respectively. Further, the Potency entry in experiment [2], in experiment [3], in experiment [4] and in experiment [5] was “inactive” each time.
